Molecules are shown by their SMILES. The panel holds about 83,000 compounds, 20% with a hit somewhere; the sample as a whole holds those more often.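 Cells were grown in 96-well plates and exposed to the test compound at a single concentration for 48 hours; results are reported as percent growth, with values below 10 considered active.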 A number with no mark means an inactive call. Calls of active or inactive are those of the source.

The test system of the test is CCRF-CEM leukemia. The experiment in a line: NCI-60 one-dose screen, 48 h (100 = growth as untreated, 0 = no growth, -100 = all killed). The note with it: 10 µM unless noted.
Consider `Nc1nc(Cl)cc(Cl)n1`, for which the growth is 108%.
The result for `CCCCCCCCCCCCCCCCOc1ccccc1NC(=O)CC(C)=O` reads 57.1%; that for `Cc1cc(Cc2ccccc2)c(O)c(Cc2ccccc2)c1`, 98.2%.
The result for `Nc1cc(N)ncn1` reads 99.2%.
As to `CC(C)(C)NCCC(O)c1cc(C(F)(F)F)nc2c(C(F)(F)F)cccc12` (stereo not given), the growth was 94.5%.
The result for `O=Cc1c(O)c2ccccc2[nH]c1=O` reads 108%.
In the case of `CN=S(=O)(OCCCCCOS(=O)(=NC)c1ccc(C)cc1)c1ccc(C)cc1` (stereo not given), the growth was 39.6%.
The result for `CCOC(=O)c1c(C)[nH]c(C)c1C=O` reads 79.8%; that for `O=C(NCc1ccccc1)/C(=C/c1ccccc1)NC(=O)c1ccccc1`, 94.4%.
In the case of `O=c1cc(Cl)nc2ccccn12` it was 119%.
The result for `Oc1cc(O)c2c(c1)O[C@H](c1ccc(O)c(O)c1)[C@@H](O)C2` reads 94.4%.
Turning to `CCOP(=O)(NC(c1ccccc1)c1ccccc1)OCC`, the growth was 103%.
Regarding `Cc1ccc2nc(N)nnc2c1`, the growth was 102%.
In the case of `Cc1ccc(S(N)(=O)=O)cc1Cl` it was 102%; in that of `Nc1cc2ccccc2c(O)c1O`, 19.6%.
In the case of `CC(C)N1CC(=O)N2CSCC2C1=O` (stereo not given) it was 107%; in that of `CCOC(=N)CC(=O)Nc1cccc(C)c1Cl`, 109%; in that of `Cc1cc2c(C(C)C)c(O)c(O)c(C=Nc3ccccc3[N+](=O)[O-])c2c(O)c1-c1c(C)cc2c(C(C)C)c(O)c(O)c(C=Nc3ccccc3[N+](=O)[O-])c2c1O`, 35%.
On to `Cc1cc(C(=O)NN)c(C#N)c(=O)[nH]1`, for which the growth is 95.9%.
For the compound `COC1OC(CO)C(OC)C(O)C1O` (stereo not given), the growth is 102%.
Take `CCOC(=O)/C(O)=C(\C=N\C(=S)Nc1ccc(Cl)c(Cl)c1)C(=O)OCC`: the growth is 97.7%.
In the case of `O=C(c1ccccc1)c1ccc(-c2ccc(O)cc2)cc1` it was 60.7%; in that of `CC(=O)C1C(=O)C(=O)N(c2cccc([N+](=O)[O-])c2)C1=O` (stereo not given), 106%; in that of `CCOC(OCC)C(=O)c1ccccc1`, 99.8%.
As to `Cc1ccc(O)c(N)c1`, the growth is 78.7%.
Take `COC(=O)c1ccccc1C(=O)c1c(C)cc(C)cc1C`: the growth is 99.2%.
Take `COc1cc(-c2ccc(NC(=O)CC(C)=O)c(OC)c2)ccc1NC(=O)CC(C)=O`: the growth was 100%.
In the case of `Oc1cccc(CNC2CCCCC2)c1` it was 107%; in that of `COc1ccc(C(=O)C(=O)c2ccccc2)cc1`, -54.2% (active).
In the case of `CSc1cnc2ccccc2n1` it was 113%; in that of `Nc1ccc2c(c1)Cc1cc(N)c(N)cc1-2`, 105%.
The result for `CCCCN(C(=O)CC)c1ccccc1` reads -8.28% (active).
Consider `Nc1c(Br)cc(O)c2c1C(=O)c1ccccc1C2=O`, for which the growth is 56.5%.
The result for `CC(=O)N(C(C)=O)c1ccc(C)cc1` reads 106%; that for `CCOC(=O)c1ccc(NC(C)=O)o1`, 98.8%.
